In PubChem BioAssay (NCATS):
Records with an inconclusive call do not appear. A number with no mark means an inactive call. Calls come from the whole dose curve; as a rule, active = well fitted inhibition curve with a large enough effect; inconclusive = small, poorly fitted or top-dose-only effect, or effect the other way; inactive = flat fitted curve, though single readings scatter.

Target: ATP-dependent 6-phosphofructokinase (Trypanosoma brucei brucei) (UniProt O15648)
Assay: qHTS Assay to Find Inhibitors of T. brucei phosphofructokinase: hit validation (AID 492961);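 note: luminescence reports ADP formed as PFK phosphorylates fructose-6-phosphate with ATP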
Settings: T. brucei PFK, ADP-Glo luminescence; series mostly up to 51.4 µM; activity change, negative = inhibition: at the top concentration
Outline: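 Inhibition of parasite PFK is measured as reduced ADP formation, quantified via luciferase after ATP depletion. Assay used 0.1 mM ATP, 0.5 mM F6P, 1.25 nM enzyme, 45 min incubation.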
% is set by controls: 0 for no effect and ±100 for the full control effect.

ATP-dependent 6-phosphofructokinase (Trypanosoma brucei brucei), sequence (O15648 whole entry, looked up): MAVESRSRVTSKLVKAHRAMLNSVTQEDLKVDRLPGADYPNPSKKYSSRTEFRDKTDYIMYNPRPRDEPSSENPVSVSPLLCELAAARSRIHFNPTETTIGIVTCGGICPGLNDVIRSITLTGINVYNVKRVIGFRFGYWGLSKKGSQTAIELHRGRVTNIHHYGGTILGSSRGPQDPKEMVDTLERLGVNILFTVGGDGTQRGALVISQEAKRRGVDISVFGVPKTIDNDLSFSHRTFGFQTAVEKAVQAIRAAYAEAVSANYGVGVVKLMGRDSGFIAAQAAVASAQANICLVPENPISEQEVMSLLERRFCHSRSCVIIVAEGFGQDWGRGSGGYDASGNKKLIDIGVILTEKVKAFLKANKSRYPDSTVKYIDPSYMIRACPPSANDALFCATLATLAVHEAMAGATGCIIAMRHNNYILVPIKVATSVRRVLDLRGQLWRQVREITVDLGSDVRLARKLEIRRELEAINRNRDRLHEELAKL

Row | Structure (SMILES) | activity change, negative = inhibition
1 | C[Si](C)(C)O[Si](C)(C)C | 0.801%
2 | NC(=O)C1c2ccccc2CCc2ccccc21 | 6.08%
3 | CCC(=O)c1ccc2c(c1)N(CCCN1CCN(CCO)CC1)c1ccccc1S2 | 4.64%
4 | Cc1ncc(C[n+]2csc(CCOP(=O)(O)OP(=O)(O)O)c2C)c(N)n1 | -1.25%
5 | CCSc1ccc2c(c1)N(CCCN1CCN(C)CC1)c1ccccc1S2 | 2.95% [at 24.3 µM]
6 | C=CCN1CCCC1CNC(=O)c1cc(S(N)(=O)=O)cc(OC)c1OC (stereo unspecified) | 4.49%
7 | OCl | 1.28%
8 | O=C(OCc1ccccc1)c1ccc(O)cc1 | 0.719%
9 | CCN(CC)CCOc1ccccc1OC | -4.07%
10 | O=P(O)(O)OP(=O)(O)OP(=O)(O)O | 3.06%
11 | C=CCCCCCCCCC(=O)OC | -9.52%
12 | OCc1ccccc1 | -5.87%
13 | CCCCCCCCCCCCCCCCCC[N+](C)(C)CCC[Si](OC)(OC)OC | 3.66%
14 | COc1ccc(/C=C/C(=O)OCCC(C)C)cc1 | 3.47%
15 | CCc1ccc(S(=O)(=O)O)cc1 | 0.799%
16 | C=CC[C@@H]1/C=C(\C)C[C@H](C)C[C@H](OC)[C@H]2O[C@@](O)(C(=O)C(=O)N3CCCC[C@H]3C(=O)O[C@H](/C(C)=C/[C@@H]3CC[C@@H](O)[C@H](OC)C3)[C@H](C)[C@@H](O)CC1=O)[C@H](C)C[C@@H]2OC | 12.3%
